According to PubChem BioAssay:
Several values for one entry are separate records, joined by “and”; a condition that tells them apart may be missing. Equal values may be shown once.

Test: Plasmodium falciparum growth inhibition, primary screen, strain 3D7, DAPI fluorescence, 100 nL (AID 1184);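 note: parasites grown inside human red blood cells in medium with human serum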
Details: P. falciparum 3D7 growth, 3 d, higher = more signal

Row | Structure (SMILES) | z-score
1 | CO[C@H]1COC(=O)[C@H](C)NC(=O)CC=C[C@@H](C)[C@H](OC)COC(=O)CC=C[C@@H]1C | 0.459
2 | C=CCN(C(=O)C1N(CCOCCO)C(=O)C2C(C(=O)O)C3C=CC21O3)C(C)(C)C (stereo unspecified) | -0.283 and -0.145
3 | O=C(NN=C1C[C@@H](O)[C@@H](O)[C@@H]2[C@@H]3C(=O)N(Cc4ccc5c(c4)OCO5)C(=O)[C@@H]3CC[C@H]12)OCc1ccccc1 | 0.228
4 | CC(C)=CCCC(C)=CCON=C1C[C@@H](O)[C@@H](O)[C@@H]2[C@@H]3C(=O)N([C@@H](C)c4ccccc4)C(=O)[C@@H]3CC[C@H]12 | -0.12
5 | C=CC[C@H](O)c1ccc(OCCO)cc1 | -0.597 and 1.72
6 | O=c1n(-c2ccccc2)c(=O)n2n1CC[C@@H]1C(=NOC[C@@H](O)COCc3ccco3)[C@H]3O[C@H]3[C@@H](O)[C@@H]12 | -1.77 and -0.681
7 | COC(=O)C1=C(C)N(Cc2ccccc2)C2=C3C(=O)N(C)C(=O)[C@@H]3[C@@](O)(C(=O)OC)C(=O)N2[C@@H]1c1ccccc1 | 0.557 and 0.251
8 | CC(C)N1CC=CC23O[C@@H]4C=CCCOC(=O)C4[C@H]2C(=O)N(C(C)CO)[C@@H]3C1=O (stereo partly specified) | -0.819 and -0.728
9 | C=CCN(Cc1ccccc1)C(=O)C1N(CCCCCCO)C(=O)C2C(C(=O)O)C3C=CC21O3 (stereo unspecified) | 0.865 and 1.05
10 | CC(C)=NOCc1ccc(-c2cn([C@@H]3COC[C@H]3O)nn2)cc1 | 1.76
11 | C[C@@H](ON=C1[C@H]2CCn3c(=O)n(-c4ccccc4)c(=O)n3[C@H]2[C@H](O)[C@@H]2O[C@H]12)c1cn([C@H](CO)Cc2ccccc2)nn1 | -0.516
12 | C=C[C@H](C)[C@@H](O)c1ccc(OCCO)cc1 | 0.394 and 0.709
13 | CC(C)CON=C1C[C@@H](O)[C@@H](O)[C@@H]2[C@@H]3C(=O)N(c4cccc(Oc5ccccc5)c4)C(=O)[C@@H]3CC[C@H]12 | -0.638
14 | CC(CO)N1C(=O)[C@@H]2C3C(=O)OCCC=C[C@H]3OC23C=CCN(Cn2nnc4ccccc42)C(=O)[C@@H]13 (stereo partly specified) | -0.0355 and 0.986
15 | C=C(C)C(=O)OC[C@@H]1CN2[C@@H](CC[C@@H](C)[C@@H]2c2ccc(Br)cc2)C(=O)O1 | 0.693
16 | C[C@@H]1CC[C@@H](C(=O)O)N[C@H]1c1ccc(-c2ccco2)cc1 | -0.25

Row | Structure (SMILES) | z-score
17 | COC(=O)C1=C(C)N(Cc2ccccc2)[C@]23O[C@](C(=O)OC)(C(=O)N2[C@@H]1c1ccccc1)[C@@H](c1ccccc1)[C@@H]3C(=O)c1ccccc1 | -0.362 and 0.318
18 | COC(=O)CC=C[C@@H](C)[C@@H](CO)NS(=O)(=O)c1ccc(C)cc1 | -0.106 and 0.0276
19 | CO[C@@H]1COC(=O)CC=C[C@H](C)COC(=O)[C@H](C)NC(=O)CC=C[C@H]1C | -0.233
20 | C[C@@H](c1ccccc1)N1C(=O)[C@H]2[C@H]3[C@H](O)[C@H](O)CC(=O)[C@@H]3CC[C@H]2C1=O | 0.241
21 | C=CCN(C(=O)C1N(C(C)(C)CO)C(=O)C2C(C(=O)O)C3C=CC21O3)C(C)(C)C (stereo unspecified) | 0.214 and -0.208
22 | CCOC(=O)C[C@H]1[C@H](OC(=O)c2ccccc2-c2ccccc2)[C@@H](NC(=O)Cc2ccc(OC)cc2)c2cc(OCCCO)ccc2N1C(=O)c1ccc2ccccc2n1 | -0.543 and -0.616
23 | C=CCN(CCCCC)C(=O)C1N(c2ccc(CCO)cc2)C(=O)C2C(C(=O)O)C3C=CC21O3 (stereo unspecified) | 0.062 and -0.336
24 | COc1ccc(O[C@H]2C=C[C@@H](c3ccccc3)O[C@@H]2COC(=O)CCC(C)=NO[C@H](C)c2cn([C@H](CO)Cc3ccccc3)nn2)cc1 | -1.46 and -1.1
25 | C=CCN(CCCC)C(=O)C1N(c2ccc(CCO)cc2)C(=O)C2C(C(=O)O)C3C=CC21O3 (stereo unspecified) | 0.224 and -1.45
26 | Cc1ccc(S(=O)(=O)OC[C@@H]2CN3[C@@H](CC[C@@H](C)[C@@H]3c3ccc(Br)cc3)C(=O)O2)cc1 | -0.17 and -0.013
27 | Cc1ccc(S(=O)(=O)N[C@H]2COC(=O)[C@@H](Cc3ccccc3)NC(=O)[C@@H](C)COC(=O)CC=C[C@@H]2C)cc1 | -0.446 and -1.34
28 | O=C1[C@H]2[C@H]3[C@H](O)[C@H](O)CC(=NOCc4ccccc4)[C@H]3CC[C@H]2C(=O)N1Cc1ccccc1 | -1.76
29 | CON(C)C(=O)c1nnc2c3ccccc3n(S(=O)(=O)c3ccc(C)cc3)c2n1 | -0.248 and -0.675
30 | CCOC(=O)NN=C1C[C@@H](O)[C@@H](O)[C@@H]2[C@@H]3C(=O)N(Cc4ccc5c(c4)OCO5)C(=O)[C@@H]3CC[C@@H]12 | 0.132
31 | C=CCN(Cc1ccccc1)C(=O)C(c1cccs1)N(C(=O)/C=C\C(=O)O)c1c(Cl)cccc1CO (stereo unspecified) | -0.82 and -0.106
